Holding throughout (conditions): modulator concentration 10 µM
Assay [1] deals with RAW-Dual (murine macrophage reporter line). Nature of the assay: NF-kB reporter (SEAP) activity fold change vs agonist alone; higher = enhanced NF-kB activity. In outline:
(§1)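 RAW-Dual murine macrophage reporter cells were seeded at 50 000 per well in 384-well plates and pre-incubated 1 hour at 37 °C with compound pin-transferred to 10 μM final. After 1 hour, a PRR agonist was added and cells incubated overnight. Supernatant NF-κB (SEAP, QUANTI-Blue, 620 nm absorbance) and IRF (Lucia luciferase, QUANTI-Luc, luminescence) signals were divided by the mean agonist-only control on the same plate to give fold change. Two replicate plates were averaged, with errors by propagation.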

Assay [2] shares this test system. Briefly: IRF reporter (Lucia luciferase) activity fold change vs agonist alone; higher = enhanced IRF activity. In outline: as §1
Assay [3] has the same test system. Nature of the assay: viability score (confluency relative to resting cells, overnight) (fraction); higher = more viable, active = viable (0.7 or more). In outline:
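Confluency was the readout: RAW-Dual macrophages were imaged with IncuCyte after an overnight exposure to compound at 10 μM final. IncuCyte software produced two masks over all imaged wells. The viability score expresses confluency against resting cells, and both masks had to exceed 70% of resting cells for a compound to meet the cutoff.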

The mark [4] stands for this setting: agonist: CpG ODN 1826 0.5 ug/mL.

± gives the standard deviation.

For `O=C(NCCC(CCO)c1ccccc1)c1cccc(Cl)c1` (configuration not stated), the NF-kB reporter in assay [1] (setting [4]) was found to be 1.11 ± 0.068; in assay [1] (agonist: LPS 0.1 ug/mL), 1.02 ± 0.082; in assay [1] (agonist: MPLA […]), 0.946 ± 0.025. Besides, the IRF reporter worked out at 0.748 ± 0.027 in assay [2] (agonist: 3'3'-cGAMP 10 ug/mL), 0.967 ± 0.051 in assay [2] (agonist: LPS 0.1 ug/mL) and 0.984 ± 0.096 in assay [2] (agonist: MPLA […]). Besides, the viability score in assay [3] is 1 (active).

Regarding `Cc1cc(C)c(NC(=O)c2ccc(Oc3nccs3)cc2)c(C)c1`, the NF-kB reporter in assay [1] (setting [4]) came out at 0.893 ± 0.039; in assay [1] (agonist: LPS 0.1 ug/mL), 1.12 ± 0.098; in assay [1] (agonist: MPLA […]), 1.22 ± 0.18. Moreover, the IRF reporter in assay [2] (agonist: 3'3'-cGAMP 10 ug/mL) came to 0.844 ± 0.048; in assay [2] (agonist: LPS 0.1 ug/mL) it was 0.939 ± 0.21; in assay [2] (agonist: MPLA […]) it was 1.06 ± 0.42. Moreover, the viability score in assay [3] is 1.01 (active).

Regarding `COc1ccccc1N1CCN(CC(O)COc2cccc3ccccc23)CC1.Cl.Cl` (configuration not stated), the values for the NF-kB reporter in assay [1] (setting [4]), in assay [1] (agonist: LPS 0.1 ug/mL) and in assay [1] (agonist: MPLA […]) were 0.595 ± 0.13, 0.696 ± 0.13 and 0.725 ± 0.048, respectively. Also, the IRF reporter in assay [2] (agonist: 3'3'-cGAMP 10 ug/mL) came out at 0.654 ± 0.03; in assay [2] (agonist: LPS 0.1 ug/mL), 1.17 ± 0.34; in assay [2] (agonist: MPLA […]), 1.17 ± 0.22. For the same compound, the viability score in assay [3] is 0.97 (active).

Consider `O=[N+]([O-])c1ccc(N2CCOCC2)c(-c2nnn[nH]2)c1`, for which the figures for the NF-kB reporter in assay [1] (setting [4]), in assay [1] (agonist: LPS 0.1 ug/mL) and in assay [1] (agonist: MPLA […]) were 0.98 ± 0.25, 1.05 ± 0.11 and 0.918 ± 0.085, respectively. Further, the IRF reporter in assay [2] (agonist: 3'3'-cGAMP 10 ug/mL) came out at 0.938 ± 0.045; in assay [2] (agonist: LPS 0.1 ug/mL), 1.11 ± 0.14; in assay [2] (agonist: MPLA […]) it was 1.29 ± 0.17. Moreover, the viability score in assay [3] was 0.996 (active).

For the compound `CC(=O)c1ccc(NC(=O)c2ccccc2C(=O)O)cc1`, the values for the NF-kB reporter in assay [1] (setting [4]), in assay [1] (agonist: LPS 0.1 ug/mL) and in assay [1] (agonist: MPLA […]) were 1.27 ± 0.12, 1.14 ± 0.1 and 1.08 ± 0.12, respectively. Moreover, the IRF reporter in assay [2] (agonist: 3'3'-cGAMP 10 ug/mL) amounted to 0.903 ± 0.11; in assay [2] (agonist: LPS 0.1 ug/mL), 1.14 ± 0.13; in assay [2] (agonist: MPLA […]) it was 1.31 ± 0.29. Also, in assay [3], the viability score is 1 (active).

On to `CCCCOc1ccc(OCCCN2CCOCC2)cc1.Cl`, for which the NF-kB reporter was 1.2 ± 0.09 in assay [1] (setting [4]), 1.27 ± 0.16 in assay [1] (agonist: LPS 0.1 ug/mL) and 1.25 ± 0.1 in assay [1] (agonist: MPLA […]). For the same compound, the IRF reporter in assay [2] (agonist: 3'3'-cGAMP 10 ug/mL) turned out to be 0.643 ± 0.054; in assay [2] (agonist: LPS 0.1 ug/mL), 0.852 ± 0.051; in assay [2] (agonist: MPLA […]), 0.836 ± 0.071. For the same compound, the viability score in assay [3] was 0.981 (active).

Take `CCN(CC)CCCC(C)Nc1c2ccc(Cl)cc2nc2ccc(OC)cc12` (configuration not stated) [Prestw-318]: the values for the NF-kB reporter in assay [1] (setting [4]), in assay [1] (agonist: LPS 0.1 ug/mL) and in assay [1] (agonist: MPLA […]) were 0.0785 ± 0.011, 0.167 ± 0.04 and 0.447 ± 0.051, respectively. Moreover, the IRF reporter amounted to 0.0346 ± 0.0049 in assay [2] (agonist: 3'3'-cGAMP 10 ug/mL), 1.19 ± 0.22 in assay [2] (agonist: LPS 0.1 ug/mL) and 0.939 ± 0.22 in assay [2] (agonist: MPLA […]). Besides, the viability score in assay [3] was 0.825 (active).

On to `Nc1nc2c(ncn2C2CC(O)C(CO)O2)c(=O)[nH]1` (configuration not stated), for which the NF-kB reporter in assay [1] (setting [4]) turned out to be 0.96 ± 0.089; in assay [1] (agonist: LPS 0.1 ug/mL), 0.787 ± 0.059; in assay [1] (agonist: MPLA […]), 0.93 ± 0.089. Moreover, the values for the IRF reporter in assay [2] (agonist: 3'3'-cGAMP 10 ug/mL), in assay [2] (agonist: LPS 0.1 ug/mL) and in assay [2] (agonist: MPLA […]) were 1.02 ± 0.043, 1.26 ± 0.2 and 1.36 ± 0.28, respectively. Also, the viability score in assay [3] is 1.02 (active).

Regarding `Cc1ccc(S(=O)(=O)n2c(C)nc3ccccc32)cc1`, the NF-kB reporter in assay [1] (setting [4]) turned out to be 1.13 ± 0.22; in assay [1] (agonist: LPS 0.1 ug/mL), 1 ± 0.18; in assay [1] (agonist: MPLA […]), 0.897 ± 0.089. Further, the IRF reporter came out at 0.969 ± 0.025 in assay [2] (agonist: 3'3'-cGAMP 10 ug/mL), 1.2 ± 0.13 in assay [2] (agonist: LPS 0.1 ug/mL) and 1.27 ± 0.13 in assay [2] (agonist: MPLA […]). The viability score in assay [3] is 0.959 (active).

For `CC1=C(C)CC2C(=O)N(c3ccccc3C)C(=O)C2C1` (configuration not stated), the NF-kB reporter in assay [1] (setting [4]) is 0.797 ± 0.064; in assay [1] (agonist: LPS 0.1 ug/mL), 0.889 ± 0.068; in assay [1] (agonist: MPLA […]), 1.06 ± 0.12. Moreover, the IRF reporter in assay [2] (agonist: 3'3'-cGAMP 10 ug/mL) worked out at 0.982 ± 0.045; in assay [2] (agonist: LPS 0.1 ug/mL), 1.35 ± 0.078; in assay [2] (agonist: MPLA […]), 1.33 ± 0.15. Further, in assay [3], the viability score is 1.01 (active).

Regarding `CN1[C@@H]2CC[C@H]1C[C@@H](OC(c1ccccc1)c1ccccc1)C2.CS(=O)(=O)O`, the NF-kB reporter in assay [1] (setting [4]) was 0.95 ± 0.13; in assay [1] (agonist: LPS 0.1 ug/mL), 1.19 ± 0.5; in assay [1] (agonist: MPLA […]) it was 1.48 ± 0.23. The values for the IRF reporter in assay [2] (agonist: 3'3'-cGAMP 10 ug/mL), in assay [2] (agonist: LPS 0.1 ug/mL) and in assay [2] (agonist: MPLA […]) were 0.438 ± 0.013, 0.934 ± 0.35 and 1.53 ± 0.15, respectively.

On to `COc1cccc2c1C(=O)c1c(O)c3c(c(O)c1C2=O)C[C@@](O)(C(=O)CO)C[C@@H]3O[C@@H]1C[C@H](N)[C@@H](O)[C@H](C)O1` [Prestw-1752], for which the NF-kB reporter amounted to 0.219 ± 0.025 in assay [1] (setting [4]), 0.0896 ± 0.013 in assay [1] (agonist: LPS 0.1 ug/mL) and 0.169 ± 0.016 in assay [1] (agonist: MPLA […]). For the same compound, the IRF reporter in assay [2] (agonist: 3'3'-cGAMP 10 ug/mL) was 0.264 ± 0.011; in assay [2] (agonist: LPS 0.1 ug/mL) it was 0.185 ± 0.05; in assay [2] (agonist: MPLA […]) it was 0.33 ± 0.053. The viability score in assay [3] was 0.458 (inactive).

Consider `C#CCN(C)Cc1ccccc1.Cl`, for which the NF-kB reporter in assay [1] (setting [4]) came out at 0.99 ± 0.11; in assay [1] (agonist: LPS 0.1 ug/mL), 0.895 ± 0.059; in assay [1] (agonist: MPLA […]) it was 0.98 ± 0.021. For the same compound, the IRF reporter in assay [2] (agonist: 3'3'-cGAMP 10 ug/mL) was found to be 0.967 ± 0.075; in assay [2] (agonist: LPS 0.1 ug/mL) it was 1.01 ± 0.11; in assay [2] (agonist: MPLA […]), 0.833 ± 0.2. Also, the viability score in assay [3] is 0.999 (active).

As for `CSc1nc(C(C)(C)C)cc(C(F)(F)F)c1C#N`, the NF-kB reporter in assay [1] (setting [4]) was 0.738 ± 0.061; in assay [1] (agonist: LPS 0.1 ug/mL) it was 0.955 ± 0.15; in assay [1] (agonist: MPLA […]) it was 1.12 ± 0.049. The IRF reporter in assay [2] (agonist: 3'3'-cGAMP 10 ug/mL) turned out to be 0.998 ± 0.05; in assay [2] (agonist: LPS 0.1 ug/mL), 0.855 ± 0.12; in assay [2] (agonist: MPLA […]), 0.923 ± 0.26. Also, in assay [3], the viability score is 0.996 (active).

The values are drawn from the supplement of paper PMC10646978.
